From the supplement of paper PMC10849652
The full data set covers some 8,800 targets. This sample favours those with a hit. About 0.5% of all pairs of compound and target were hits. Values without a mark were called inactive.

Columns and labels:
Test in all cases: log2 fold change, soluble protein after heating vs DMSO (PISA); higher = thermal stabilisation; K562 lysate, 10 uM; active = over 0.2 and 3.5 SD of the protein, either way, in both replicates (recomputed)
alvocidib = compound: CN1CC[C@H](c2c(O)cc(O)c3c(=O)cc(-c4ccccc4Cl)oc23)[C@H](O)C1 [alvocidib]
Procedure, shortened: (§1)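 Values give the log-two fold change in thermal stability against solvent controls, from duplicates. Crude K562 extract at 1 mg/mL protein, made by dounce homogenisation in PBS pH 7.4 with 1 mM MgCl2, was treated with 10 μM compound for 30 min. After 3 min heating across 48°C-58°C, aliquots were pooled, adjusted to 0.5% NP-40 at 4°C and centrifuged at 21,000xg for 90 min. The supernatant was measured by TMTpro 16plex LC-MS/MS with channel sums equalised.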

Tubastatin A = compound: CN1CCc2c(c3ccccc3n2Cc2ccc(C(=O)NO)cc2)C1 [Tubastatin A]
Procedure, shortened: as §1

[1] = compound: CNC(=O)C1=CC=CC=C1NC2=NC(=NC=C2Cl)NC3=C(C=C(C=C3)N4CCOCC4)OC
Procedure, shortened: as §1

defactinib = compound: CNC(=O)c1ccc(Nc2ncc(C(F)(F)F)c(NCc3nccnc3N(C)S(C)(=O)=O)n2)cc1 [defactinib]
Procedure, shortened: as §1

[2] = compound: CNc1nc(-c2ccc3c(N)n[nH]c3c2)cc(N2C[C@@H](C(=O)NC3CCCCC3)CC[C@H]2C)n1
Procedure, shortened: as §1

encorafenib = compound: COC(=O)N[C@@H](C)CNc1nccc(-c2cn(C(C)C)nc2-c2cc(Cl)cc(NS(C)(=O)=O)c2F)n1 [encorafenib]
Procedure, shortened: as §1

[3] = compound: COC(=O)[C@H](CCSC)NC(=O)C1=C(C=C(C=C1)NC[C@H](CS)N)C2=CC=CC=C2
Procedure, shortened: as §1

alisertib = compound: COc1cc(Nc2ncc3c(n2)-c2ccc(Cl)cc2C(c2c(F)cccc2OC)=NC3)ccc1C(=O)O [alisertib]
Procedure, shortened: as §1

[4] = compound: COc1cc2nc(-c3cc(F)ccc3O)nc(N[C@@H]3CNC[C@H]3C(C)(C)O)c2cc1OC
Procedure, shortened: as §1

gefitinib = compound: COc1cc2ncnc(Nc3ccc(F)c(Cl)c3)c2cc1OCCCN1CCOCC1 [gefitinib]
Procedure, shortened: as §1

lapatinib = compound: CS(=O)(=O)CCNCc1ccc(-c2ccc3ncnc(Nc4ccc(OCc5cccc(F)c5)c(Cl)c4)c3c2)o1 [lapatinib]
Procedure, shortened: as §1

pictilisib = compound: CS(=O)(=O)N1CCN(Cc2cc3nc(-c4cccc5[nH]ncc45)nc(N4CCOCC4)c3s2)CC1 [pictilisib]
Procedure, shortened: as §1

crizotinib = compound: C[C@@H](Oc1cc(-c2cnn(C3CCNCC3)c2)cnc1N)c1c(Cl)ccc(F)c1Cl [crizotinib]
Procedure, shortened: as §1

[5] = compound: C[C@H](C1=CC=C(C=C1)C(=O)NC2=C3C=CNC3=NC=C2)N
Procedure, shortened: as §1

duvelisib = compound: C[C@H](Nc1ncnc2nc[nH]c12)c1cc2cccc(Cl)c2c(=O)n1-c1ccccc1 [duvelisib]
Procedure, shortened: as §1

gandotinib = compound: Cc1cc(Nc2cc(CN3CCOCC3)c3nc(C)c(Cc4ccc(Cl)cc4F)n3n2)n[nH]1 [gandotinib]
Procedure, shortened: as §1

tozasertib = compound: Cc1cc(Nc2cc(N3CCN(C)CC3)nc(Sc3ccc(NC(=O)C4CC4)cc3)n2)n[nH]1 [tozasertib]
Procedure, shortened: as §1

doramapimod = compound: Cc1ccc(-n2nc(C(C)(C)C)cc2NC(=O)Nc2ccc(OCCN3CCOCC3)c3ccccc23)cc1 [doramapimod]
Procedure, shortened: as §1

bafetinib = compound: Cc1ccc(NC(=O)c2ccc(CN3CC[C@H](N(C)C)C3)c(C(F)(F)F)c2)cc1Nc1nccc(-c2cncnc2)n1 [bafetinib]
Procedure, shortened: as §1

[6] = compound: Cc1cccc(CC(=O)N2CCc3c2ccc(-c2cn(C)c4ncnc(N)c24)c3F)n1
Procedure, shortened: as §1

Chain of UniProt Q9BXP5 (Q9BXP5 whole entry, looked up): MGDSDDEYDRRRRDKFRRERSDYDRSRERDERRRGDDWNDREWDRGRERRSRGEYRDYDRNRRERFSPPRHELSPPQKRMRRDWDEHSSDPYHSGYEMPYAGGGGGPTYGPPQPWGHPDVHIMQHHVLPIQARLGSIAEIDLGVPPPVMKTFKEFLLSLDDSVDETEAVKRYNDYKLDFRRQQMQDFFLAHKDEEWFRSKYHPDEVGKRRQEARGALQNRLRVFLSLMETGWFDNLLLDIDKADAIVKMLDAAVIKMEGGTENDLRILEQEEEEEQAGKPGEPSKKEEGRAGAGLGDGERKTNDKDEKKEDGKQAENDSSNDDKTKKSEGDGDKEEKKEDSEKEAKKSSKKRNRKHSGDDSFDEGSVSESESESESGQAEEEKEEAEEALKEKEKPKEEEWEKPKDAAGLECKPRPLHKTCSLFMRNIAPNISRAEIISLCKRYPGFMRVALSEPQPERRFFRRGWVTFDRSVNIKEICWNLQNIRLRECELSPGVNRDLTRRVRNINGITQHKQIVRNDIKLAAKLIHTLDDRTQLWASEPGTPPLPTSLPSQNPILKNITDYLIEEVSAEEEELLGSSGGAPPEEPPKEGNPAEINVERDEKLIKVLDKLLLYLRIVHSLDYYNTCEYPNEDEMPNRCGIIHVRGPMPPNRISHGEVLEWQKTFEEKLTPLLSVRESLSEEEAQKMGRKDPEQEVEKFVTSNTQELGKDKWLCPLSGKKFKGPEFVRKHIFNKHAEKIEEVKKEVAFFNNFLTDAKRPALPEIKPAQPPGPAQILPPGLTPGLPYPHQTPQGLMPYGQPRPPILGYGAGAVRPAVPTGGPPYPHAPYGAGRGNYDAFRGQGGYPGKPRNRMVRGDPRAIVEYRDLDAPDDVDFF
Chain of UniProt Q13395 (Q13395 whole entry, looked up): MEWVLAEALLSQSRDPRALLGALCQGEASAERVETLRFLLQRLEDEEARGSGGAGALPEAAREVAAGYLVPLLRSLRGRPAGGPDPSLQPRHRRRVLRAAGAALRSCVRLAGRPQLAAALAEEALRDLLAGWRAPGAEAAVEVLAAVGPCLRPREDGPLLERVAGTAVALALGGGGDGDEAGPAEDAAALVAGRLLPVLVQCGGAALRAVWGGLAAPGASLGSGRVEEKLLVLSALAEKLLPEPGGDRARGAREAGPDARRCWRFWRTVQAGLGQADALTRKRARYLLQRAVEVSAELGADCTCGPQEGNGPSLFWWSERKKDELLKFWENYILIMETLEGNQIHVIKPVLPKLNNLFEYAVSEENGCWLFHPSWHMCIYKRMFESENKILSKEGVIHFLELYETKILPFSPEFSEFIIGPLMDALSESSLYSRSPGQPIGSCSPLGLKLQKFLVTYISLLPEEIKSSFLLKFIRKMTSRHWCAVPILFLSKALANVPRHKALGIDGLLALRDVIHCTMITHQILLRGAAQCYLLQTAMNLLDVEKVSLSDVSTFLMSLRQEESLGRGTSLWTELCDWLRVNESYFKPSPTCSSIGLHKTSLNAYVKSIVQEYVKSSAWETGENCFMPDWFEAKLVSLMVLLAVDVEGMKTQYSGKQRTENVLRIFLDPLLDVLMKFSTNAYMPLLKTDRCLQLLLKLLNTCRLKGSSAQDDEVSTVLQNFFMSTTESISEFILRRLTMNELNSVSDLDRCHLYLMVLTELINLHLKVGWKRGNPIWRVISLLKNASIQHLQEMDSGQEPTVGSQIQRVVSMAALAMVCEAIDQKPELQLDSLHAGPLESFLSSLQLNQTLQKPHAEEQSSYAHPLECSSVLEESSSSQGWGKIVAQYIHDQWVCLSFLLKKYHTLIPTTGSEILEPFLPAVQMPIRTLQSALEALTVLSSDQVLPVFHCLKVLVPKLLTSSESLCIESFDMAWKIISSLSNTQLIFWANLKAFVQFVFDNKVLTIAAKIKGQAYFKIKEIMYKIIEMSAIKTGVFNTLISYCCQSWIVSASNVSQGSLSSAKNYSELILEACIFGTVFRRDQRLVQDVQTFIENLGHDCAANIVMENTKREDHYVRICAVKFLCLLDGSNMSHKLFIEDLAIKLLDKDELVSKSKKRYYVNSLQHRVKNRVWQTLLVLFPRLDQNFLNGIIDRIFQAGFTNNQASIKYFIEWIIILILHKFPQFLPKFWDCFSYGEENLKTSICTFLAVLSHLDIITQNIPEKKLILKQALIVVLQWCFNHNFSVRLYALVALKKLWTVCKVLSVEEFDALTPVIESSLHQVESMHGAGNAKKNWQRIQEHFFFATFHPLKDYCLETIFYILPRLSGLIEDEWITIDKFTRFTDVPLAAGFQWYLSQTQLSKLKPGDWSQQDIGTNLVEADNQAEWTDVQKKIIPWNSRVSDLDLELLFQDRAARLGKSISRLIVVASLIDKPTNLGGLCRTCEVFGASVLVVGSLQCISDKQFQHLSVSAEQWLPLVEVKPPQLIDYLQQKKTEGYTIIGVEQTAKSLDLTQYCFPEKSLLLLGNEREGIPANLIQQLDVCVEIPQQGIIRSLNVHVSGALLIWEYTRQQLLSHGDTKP
Chain of UniProt Q13043 (Q13043 whole entry, looked up): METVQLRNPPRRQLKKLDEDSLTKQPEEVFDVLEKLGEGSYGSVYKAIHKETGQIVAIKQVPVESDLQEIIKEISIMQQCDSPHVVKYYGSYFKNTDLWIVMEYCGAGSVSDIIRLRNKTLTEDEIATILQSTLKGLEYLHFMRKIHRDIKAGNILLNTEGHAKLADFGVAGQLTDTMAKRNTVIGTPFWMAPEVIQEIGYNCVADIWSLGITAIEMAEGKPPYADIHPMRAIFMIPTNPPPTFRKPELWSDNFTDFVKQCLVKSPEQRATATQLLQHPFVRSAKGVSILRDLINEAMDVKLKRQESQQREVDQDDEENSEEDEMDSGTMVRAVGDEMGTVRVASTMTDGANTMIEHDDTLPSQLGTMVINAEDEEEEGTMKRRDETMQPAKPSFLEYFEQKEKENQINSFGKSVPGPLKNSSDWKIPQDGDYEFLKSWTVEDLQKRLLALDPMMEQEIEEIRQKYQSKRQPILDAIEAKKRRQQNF
Chain of UniProt Q8IX90 (Q8IX90 whole entry, looked up): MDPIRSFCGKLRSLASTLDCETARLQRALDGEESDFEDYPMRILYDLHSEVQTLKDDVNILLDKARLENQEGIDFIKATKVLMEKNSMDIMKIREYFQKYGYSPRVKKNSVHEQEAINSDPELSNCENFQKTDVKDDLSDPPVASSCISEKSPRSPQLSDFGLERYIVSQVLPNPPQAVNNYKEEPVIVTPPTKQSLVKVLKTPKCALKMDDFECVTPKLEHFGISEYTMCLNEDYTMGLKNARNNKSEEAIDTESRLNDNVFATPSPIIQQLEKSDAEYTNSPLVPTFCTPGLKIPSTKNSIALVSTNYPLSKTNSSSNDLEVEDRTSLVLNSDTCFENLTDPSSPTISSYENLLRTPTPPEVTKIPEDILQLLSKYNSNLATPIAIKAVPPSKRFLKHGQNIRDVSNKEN
Chain of UniProt O00161 (O00161 whole entry, looked up): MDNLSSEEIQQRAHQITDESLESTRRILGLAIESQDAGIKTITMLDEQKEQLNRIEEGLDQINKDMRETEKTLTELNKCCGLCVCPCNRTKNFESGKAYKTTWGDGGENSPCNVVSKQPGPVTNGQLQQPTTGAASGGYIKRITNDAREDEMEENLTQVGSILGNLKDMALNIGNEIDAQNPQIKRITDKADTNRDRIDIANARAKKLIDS
Chain of UniProt O95926 (O95926 whole entry, looked up): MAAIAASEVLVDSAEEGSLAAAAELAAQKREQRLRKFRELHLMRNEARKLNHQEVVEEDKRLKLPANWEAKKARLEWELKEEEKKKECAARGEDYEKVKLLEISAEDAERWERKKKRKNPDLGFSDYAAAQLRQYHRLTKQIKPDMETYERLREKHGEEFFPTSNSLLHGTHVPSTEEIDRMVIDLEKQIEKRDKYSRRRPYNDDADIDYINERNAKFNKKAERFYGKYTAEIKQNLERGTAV
Chain of UniProt Q13148 (Q13148 whole entry, looked up): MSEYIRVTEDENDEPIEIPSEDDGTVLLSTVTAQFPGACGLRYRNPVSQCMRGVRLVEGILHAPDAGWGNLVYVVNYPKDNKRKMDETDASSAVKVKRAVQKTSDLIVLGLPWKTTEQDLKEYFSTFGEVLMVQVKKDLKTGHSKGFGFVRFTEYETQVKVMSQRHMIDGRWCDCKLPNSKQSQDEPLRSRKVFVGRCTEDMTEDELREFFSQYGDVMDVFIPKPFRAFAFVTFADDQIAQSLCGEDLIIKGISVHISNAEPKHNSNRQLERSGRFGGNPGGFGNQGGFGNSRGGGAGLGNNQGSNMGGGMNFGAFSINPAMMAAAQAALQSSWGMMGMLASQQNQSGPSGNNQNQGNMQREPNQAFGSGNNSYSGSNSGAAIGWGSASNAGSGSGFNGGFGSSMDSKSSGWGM
Chain of UniProt Q08AE8 (Q08AE8 whole entry, looked up): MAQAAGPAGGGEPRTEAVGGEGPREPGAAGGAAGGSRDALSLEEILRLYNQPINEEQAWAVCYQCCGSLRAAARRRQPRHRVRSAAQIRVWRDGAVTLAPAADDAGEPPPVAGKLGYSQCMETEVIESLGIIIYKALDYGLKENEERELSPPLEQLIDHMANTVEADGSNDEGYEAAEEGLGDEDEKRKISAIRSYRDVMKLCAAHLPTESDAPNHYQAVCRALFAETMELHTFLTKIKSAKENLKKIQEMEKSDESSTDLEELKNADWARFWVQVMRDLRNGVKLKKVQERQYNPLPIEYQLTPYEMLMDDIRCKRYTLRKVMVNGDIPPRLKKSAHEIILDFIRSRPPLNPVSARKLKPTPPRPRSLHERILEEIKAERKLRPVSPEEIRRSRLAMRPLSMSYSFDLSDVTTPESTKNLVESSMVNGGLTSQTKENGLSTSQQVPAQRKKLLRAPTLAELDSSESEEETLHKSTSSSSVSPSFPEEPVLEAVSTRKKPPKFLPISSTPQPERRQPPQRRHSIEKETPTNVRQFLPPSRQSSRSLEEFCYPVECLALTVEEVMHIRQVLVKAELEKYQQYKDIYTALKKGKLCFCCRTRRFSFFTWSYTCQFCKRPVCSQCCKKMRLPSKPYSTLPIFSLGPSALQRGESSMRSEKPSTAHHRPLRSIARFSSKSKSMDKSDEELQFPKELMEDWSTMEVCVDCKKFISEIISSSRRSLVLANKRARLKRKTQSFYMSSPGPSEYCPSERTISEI

Target | log2 fold change (alvocidib) | log2 fold change (Tubastatin A) | log2 fold change [1] | log2 fold change (defactinib) | log2 fold change [2] | log2 fold change (encorafenib) | log2 fold change [3] | log2 fold change (alisertib) | log2 fold change [4] | log2 fold change (gefitinib) | log2 fold change (lapatinib) | log2 fold change (pictilisib) | log2 fold change (crizotinib) | log2 fold change [5] | log2 fold change (duvelisib) | log2 fold change (gandotinib) | log2 fold change (tozasertib) | log2 fold change (doramapimod) | log2 fold change (bafetinib) | log2 fold change [6]
SPIRE1 (UniProt Q08AE8) | -0.101 | 0.02 | 0.038 | -0.024 | 0.084 | -0.046 | -0.036 | 0.02 | 0.076 | 0.049 | -0.019 | 0.012 | -0.072 | -0.281 (active) | -0.021 | 0.128 | -0.023 | 0.151 | -0.031 | 0.134
SYNRG (UniProt Q9UMZ2) | 0.026 | -0.016 | -0.021 | 0.015 | 0.002 | -0.004 | 0.024 | 0.033 | 0.003 | -0.006 | 0.022 | -0.016 | 0.016 | 0.043 | -0.041 | -0.037 | 0.024 | -0.023 | -0.032 | -0.044
SFR1 isoform 2 (UniProt Q86XK3) | -0.014 | -0.003 | -0.009 | -0.155 | -0.005 | 0.014 | -0.007 | 0.004 | -0.007 | -0.03 | 0.001 | 0.053 | 0.006 | 0.09 | 0.043 | 0.169 | -0.002 | 0.068 | -0.097 | 0.261 (active)
SKA3 (UniProt Q8IX90) | -0.035 | -0.056 | 0.03 | 0.035 | 0.04 | 0.023 | -0.051 | 0.039 | -0.012 | 0.063 | 0.009 | -0.022 | -0.029 | -0.008 | -0.022 | -0.011 | -0.008 | 0.002 | 0.027 | 0.034
SLC20A1 (UniProt Q8WUM9) | 0.002 | 0.054 | -0.012 | -0.155 | 0.016 | -0.039 | -0.057 | -0.026 | 0.036 | 0.05 | -0.002 | -0.065 | -0.009 | 0.016 | 0.038 | -0.016 | -0.006 | 0.042 | -0.075 | -0.013
SMAP2 (UniProt Q8WU79) | 0.017 | -0.002 | -0.058 | 0.024 | -0.086 | 0.047 | -0.037 | -0.004 | 0.01 | -0.03 | -0.017 | -0.164 | 0.102 | 0.031 | -0.008 | -0.008 | 0.054 | -0.019 | 0.051 | -0.032
SNAP23 (UniProt O00161) | 0.035 | 0.015 | -0.027 | -0.002 | -0.01 | 0 | -0.033 | -0.015 | 0.005 | 0.02 | 0.005 | -0.035 | 0.067 | 0.034 | -0.004 | 0.007 | 0.005 | 0.002 | 0.059 | -0.05
SNRNP40 (UniProt Q96DI7) | -0.026 | 0.021 | -0.019 | -0.009 | -0.021 | -0.025 | -0.01 | 0.016 | -0.004 | -0.01 | -0.014 | 0.063 | -0.042 | -0.075 | -0.006 | 0.167 | 0.015 | 0.121 | 0.011 | 0.089
TARBP1 (UniProt Q13395) | 0.009 | -0.118 | -0.066 | -0.034 | 0.047 | 0.073 | -0.236 | 0.018 | -0.004 | 0.011 | -0.009 | 0.007 | -0.122 | 0.017 | -0.034 | -0.124 | 0.098 | -0.022 | -0.044 | 0.079
TARDBP (UniProt Q13148) | -0.006 | -0.318 (active) | -0.044 | 0 | -0.139 | 0.181 | 0.137 | 0.012 | -0.004 | 0.06 | 0.002 | 0.145 | 0.018 | 0.005 | -0.045 | 0.115 | 0.022 | 0.282 | -0.055 | 0.044
STK4 (UniProt Q13043) | 0.011 | -0.095 | 0.365 | 0.231 | 0 | -0.073 | -0.055 | 0.051 | 0.257 | 0.002 | -0.029 | -0.025 | 0.382 | -0.104 | 0.004 | 0.504 (active) | 0.27 | -0.027 | -0.053 | 0.062
SRRT (UniProt Q9BXP5) | 0.014 | -0.195 | 0.008 | -0.013 | -0.02 | 0.024 | 0.202 | 0.03 | -0.01 | 0.009 | 0.005 | -0.029 | -0.055 | 0.059 | -0.007 | -0.072 | 0.032 | 0.066 | -0.023 | -0.018
SH3BGRL2 (UniProt Q9UJC5) | 0.067 | 0.031 | 0.05 | 0.039 | 0.061 | -0.066 | 0.027 | -0.013 | -0.001 | -0.001 | 0.021 | 0.012 | -0.025 | 0.342 (active) | -0.007 | -0.116 | -0.078 | 0.021 | -0.058 | -0.184
SPAG5 (UniProt Q96R06) | -0.019 | -0.119 | 0.031 | 0.008 | 0.003 | 0.071 | -0.081 | -0.01 | -0.017 | 0.019 | 0.013 | -0.004 | -0.056 | -0.016 | 0.038 | -0.11 | 0.029 | 0.036 | -0.044 | 0.058
SYF2 (UniProt O95926) | 0.004 | 0.039 | 0.103 | -0.034 | 0.049 | 0.038 | 0.033 | 0.018 | 0.058 | 0.038 | 0.026 | 0.003 | -0.008 | -0.023 | -0.144 | 0.055 | -0.066 | 0.04 | -0.026 | -0.016
TADA3 (UniProt O75528) | 0.001 | -0.04 | 0.044 | -0.007 | 0.06 | 0.029 | -0.024 | 0 | 0.001 | 0.03 | -0.005 | 0.009 | 0.017 | -0.09 | -0.002 | 0.143 | 0.066 | 0.006 | -0.051 | 0.087
